The supplement of paper PMC10849652
The full data set covers some 7,900 targets. This sample favours those with a hit. About 0.6% of all pairs of compound and target were hits. Unmarked numbers belong to inactive results.

Assays:
Experiment in all cases: log2 fold change, soluble protein after heating vs DMSO (PISA); higher = thermal stabilisation; K562 cells, 10 uM, 30 min; active = over 0.2 and 3.5 SD of the protein, either way, in both replicates (recomputed)
[1] = compound: CC1=C(C=C(C=C1)NC(=O)C2=CC(=CC=C2)C(C)(C)C#N)NC3=CC4=C(C=C3)N=CN(C4=O)C
Procedure, shortened: (§1)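 K562 cells at 2×10^6 cells/mL were given 10 μM compound for 30 min. Aliquots then went through 3 min of heating across 48°C-58°C, were pooled, and were extracted in PBS with 0.5% NP-40 at 4°C, and the supernatant after 21,000xg for 90 min was quantified by TMTpro 16plex LC-MS/MS with channel sums equalised. Thermal stability relative to control samples, from duplicates, is given as log2 fold change.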

[2] = compound: CC1=C(C=C(C=C1)NC(=O)C2=CC(=CC=C2)N(C)C)NC(=O)C3=CC=C(C=C3)O
Procedure, shortened: as §1

[3] = compound: CC1=CC=C(C=C1)SC2=C3C=C(SC3=CN=C2)C(=O)N
Procedure, shortened: as §1

[4] = compound: CC1=NC(=CC=C1)C2=C(N=C(N2)C(C)(C)C)C3=CC4=NC=CN=C4C=C3
Procedure, shortened: as §1

[5] = compound: CCCCN(Cc1ccc(C(=O)NO)cc1)C(=O)Nc1ccccc1 [Nexturastat A]
Procedure, shortened: as §1

[6] = compound: CCCS(=O)(=O)Nc1ccc(F)c(C(=O)c2c[nH]c3ncc(-c4ccc(Cl)cc4)cc23)c1F [vemurafenib]
Procedure, shortened: as §1

[7] = compound: CCCS(=O)(=O)Nc1ccc(F)c(C(=O)c2c[nH]c3ncc(Cl)cc23)c1F
Procedure, shortened: as §1

[8] = compound: CCCc1cc(C)[nH]c(=O)c1CNC(=O)c1cc(-c2ccnc(N3CCN(C)CC3)c2)cc2c1cnn2C(C)C
Procedure, shortened: as §1

[9] = compound: CCN(CC)Cc1ccc2cc(COC(=O)Nc3ccc(C(=O)NO)cc3)ccc2c1 [givinostat]
Procedure, shortened: as §1

[10] = compound: CCN(CCCOc1ccc2c(Nc3cc(CC(=O)Nc4cccc(F)c4)[nH]n3)ncnc2c1)CCOP(=O)(O)O [barasertib]
Procedure, shortened: as §1

[11] = compound: CC[C@@H]1C(=O)N(C)c2cnc(Nc3ccc(C(=O)NC4CCN(C)CC4)cc3OC)nc2N1C1CCCC1
Procedure, shortened: as §1

[12] = compound: CC[C@@H]1C(=O)N(C)c2cnc(Nc3ccc(C(=O)N[C@H]4CC[C@H](N5CCN(CC6CC6)CC5)CC4)cc3OC)nc2N1C(C)C [volasertib]
Procedure, shortened: as §1

[13] = compound: CC[C@H](C)N1C=C(C2=C(C=C(C=C21)C3=CN=C(C=C3)N4CCNCC4)C(=O)NCC5=C(C=C(NC5=O)C)C)C
Procedure, shortened: as §1

[14] = compound: CC[C@H](C)[C@@H](C(=O)N[C@@H]([C@@H](C)O)C(=O)N[C@@H](CC(C)C)C(=O)[C@]1(CO1)C)NC(=O)[C@H]([C@@H](C)CC)N(C)C(=O)C [epoxomicin]
Procedure, shortened: as §1

[15] = compound: CCn1c(C(=O)N(C2CC2)C2CC2)cc2c3c(ncn3C)c(Nc3cc(C)n(C)n3)nc21
Procedure, shortened: as §1

[16] = compound: CCn1cc(-c2ccnc3[nH]c(-c4cccc(CN(C)C)c4)cc23)c(-c2ccc(NC(=O)N(C)C)cc2)n1
Procedure, shortened: as §1

[17] = compound: CN(C)CC(=O)Nc1ccc2[nH]c(=O)c3ccccc3c2c1
Procedure, shortened: as §1

[18] = compound: CN(CCOC1=CC=C(C=C1)C[C@H]2C(=O)NC(=O)S2)C3=CC=CC=N3 (racemic) [rosiglitazone]
Procedure, shortened: as §1

[19] = compound: CN1C2=C(C3=C1C(=O)N(N=C3)CC4=CC(=CC=C4)N)SC(=C2)S(=O)C
Procedure, shortened: as §1

[20] = compound: CN1CCC(CNc2ccc3ncc(-c4cccc(OC(F)(F)F)c4)n3n2)CC1
Procedure, shortened: as §1

UniProt P12277, sequence (P12277 whole entry, looked up): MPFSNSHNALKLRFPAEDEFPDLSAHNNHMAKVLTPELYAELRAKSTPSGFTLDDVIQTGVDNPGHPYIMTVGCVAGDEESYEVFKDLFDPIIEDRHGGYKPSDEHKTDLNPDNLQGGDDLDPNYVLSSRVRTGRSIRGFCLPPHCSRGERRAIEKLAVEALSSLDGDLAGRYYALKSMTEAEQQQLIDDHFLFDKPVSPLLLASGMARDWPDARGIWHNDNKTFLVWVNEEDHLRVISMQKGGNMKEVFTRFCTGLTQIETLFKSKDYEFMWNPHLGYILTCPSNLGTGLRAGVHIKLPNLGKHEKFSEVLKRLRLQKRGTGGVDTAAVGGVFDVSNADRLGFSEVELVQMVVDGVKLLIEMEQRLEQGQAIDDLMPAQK
UniProt P06493, sequence (P06493 whole entry, looked up): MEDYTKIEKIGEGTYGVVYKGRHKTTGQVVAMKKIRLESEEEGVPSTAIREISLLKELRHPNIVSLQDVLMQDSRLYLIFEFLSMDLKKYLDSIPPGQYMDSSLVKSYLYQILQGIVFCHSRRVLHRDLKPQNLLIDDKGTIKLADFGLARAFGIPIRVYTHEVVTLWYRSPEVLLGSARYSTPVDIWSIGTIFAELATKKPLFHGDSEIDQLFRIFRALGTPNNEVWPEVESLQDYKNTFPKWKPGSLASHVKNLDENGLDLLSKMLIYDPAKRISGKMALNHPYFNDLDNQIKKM
UniProt P51790, sequence (P51790 whole entry, looked up): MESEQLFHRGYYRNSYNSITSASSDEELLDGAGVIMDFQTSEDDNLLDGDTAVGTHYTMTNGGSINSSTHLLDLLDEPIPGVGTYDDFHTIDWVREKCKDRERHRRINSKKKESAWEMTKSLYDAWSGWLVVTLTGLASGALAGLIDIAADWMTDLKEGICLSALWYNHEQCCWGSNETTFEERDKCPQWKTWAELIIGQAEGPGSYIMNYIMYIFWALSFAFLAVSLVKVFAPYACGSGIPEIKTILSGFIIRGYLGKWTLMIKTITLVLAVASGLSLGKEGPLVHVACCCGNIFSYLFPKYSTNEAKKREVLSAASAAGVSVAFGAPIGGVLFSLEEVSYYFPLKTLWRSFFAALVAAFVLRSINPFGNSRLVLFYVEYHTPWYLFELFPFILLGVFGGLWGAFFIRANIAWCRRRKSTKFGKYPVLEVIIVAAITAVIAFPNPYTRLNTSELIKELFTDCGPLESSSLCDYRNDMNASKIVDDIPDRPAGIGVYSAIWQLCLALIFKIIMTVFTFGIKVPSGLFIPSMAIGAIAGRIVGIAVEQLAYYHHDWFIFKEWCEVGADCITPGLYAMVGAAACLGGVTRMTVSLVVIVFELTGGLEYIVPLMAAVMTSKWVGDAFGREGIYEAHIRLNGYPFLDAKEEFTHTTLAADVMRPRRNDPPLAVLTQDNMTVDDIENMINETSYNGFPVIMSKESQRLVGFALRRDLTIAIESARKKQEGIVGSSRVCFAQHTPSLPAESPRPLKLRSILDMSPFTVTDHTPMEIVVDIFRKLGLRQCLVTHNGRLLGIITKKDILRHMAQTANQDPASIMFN
UniProt P51946, sequence (P51946 whole entry, looked up): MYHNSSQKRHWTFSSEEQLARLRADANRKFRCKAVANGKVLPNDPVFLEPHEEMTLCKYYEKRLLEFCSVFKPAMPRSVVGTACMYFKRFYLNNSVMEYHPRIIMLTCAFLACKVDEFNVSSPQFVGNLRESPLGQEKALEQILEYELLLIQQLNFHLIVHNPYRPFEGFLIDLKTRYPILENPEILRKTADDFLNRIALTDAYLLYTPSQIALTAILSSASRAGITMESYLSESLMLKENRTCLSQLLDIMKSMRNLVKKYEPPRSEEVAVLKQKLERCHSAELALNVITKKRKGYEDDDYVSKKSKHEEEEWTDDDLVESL
UniProt P35790, sequence (P35790 whole entry, looked up): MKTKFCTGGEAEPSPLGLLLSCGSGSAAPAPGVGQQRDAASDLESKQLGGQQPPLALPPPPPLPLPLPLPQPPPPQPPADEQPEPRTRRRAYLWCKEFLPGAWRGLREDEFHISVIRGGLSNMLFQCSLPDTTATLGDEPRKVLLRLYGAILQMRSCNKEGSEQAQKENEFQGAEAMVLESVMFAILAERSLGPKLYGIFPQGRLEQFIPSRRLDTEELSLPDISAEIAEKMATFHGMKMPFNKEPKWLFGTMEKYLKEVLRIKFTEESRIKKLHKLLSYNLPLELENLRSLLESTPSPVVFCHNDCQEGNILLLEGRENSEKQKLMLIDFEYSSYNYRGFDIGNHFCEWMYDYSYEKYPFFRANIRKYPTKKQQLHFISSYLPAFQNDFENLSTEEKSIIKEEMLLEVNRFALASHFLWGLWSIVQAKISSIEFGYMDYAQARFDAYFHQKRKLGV
UniProt Q9Y6K0, sequence (Q9Y6K0 whole entry, looked up): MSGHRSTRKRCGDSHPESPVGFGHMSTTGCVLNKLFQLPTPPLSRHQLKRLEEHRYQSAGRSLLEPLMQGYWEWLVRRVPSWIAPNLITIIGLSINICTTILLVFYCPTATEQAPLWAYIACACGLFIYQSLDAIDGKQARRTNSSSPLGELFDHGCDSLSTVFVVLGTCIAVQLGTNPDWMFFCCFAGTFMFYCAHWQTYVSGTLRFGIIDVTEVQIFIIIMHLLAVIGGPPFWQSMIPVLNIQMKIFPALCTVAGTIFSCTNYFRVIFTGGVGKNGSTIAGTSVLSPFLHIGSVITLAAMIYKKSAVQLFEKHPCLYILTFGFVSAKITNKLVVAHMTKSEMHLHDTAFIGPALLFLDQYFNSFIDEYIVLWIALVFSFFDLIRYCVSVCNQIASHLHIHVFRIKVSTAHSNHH
UniProt P19397, sequence (P19397 whole entry, looked up): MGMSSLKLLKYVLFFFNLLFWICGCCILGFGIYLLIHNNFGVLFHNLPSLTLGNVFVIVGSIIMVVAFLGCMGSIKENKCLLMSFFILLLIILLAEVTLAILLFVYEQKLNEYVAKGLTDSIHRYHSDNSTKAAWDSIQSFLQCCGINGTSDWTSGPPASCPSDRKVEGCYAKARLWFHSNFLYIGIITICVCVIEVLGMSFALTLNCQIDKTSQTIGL
UniProt P51798, sequence (P51798 whole entry, looked up): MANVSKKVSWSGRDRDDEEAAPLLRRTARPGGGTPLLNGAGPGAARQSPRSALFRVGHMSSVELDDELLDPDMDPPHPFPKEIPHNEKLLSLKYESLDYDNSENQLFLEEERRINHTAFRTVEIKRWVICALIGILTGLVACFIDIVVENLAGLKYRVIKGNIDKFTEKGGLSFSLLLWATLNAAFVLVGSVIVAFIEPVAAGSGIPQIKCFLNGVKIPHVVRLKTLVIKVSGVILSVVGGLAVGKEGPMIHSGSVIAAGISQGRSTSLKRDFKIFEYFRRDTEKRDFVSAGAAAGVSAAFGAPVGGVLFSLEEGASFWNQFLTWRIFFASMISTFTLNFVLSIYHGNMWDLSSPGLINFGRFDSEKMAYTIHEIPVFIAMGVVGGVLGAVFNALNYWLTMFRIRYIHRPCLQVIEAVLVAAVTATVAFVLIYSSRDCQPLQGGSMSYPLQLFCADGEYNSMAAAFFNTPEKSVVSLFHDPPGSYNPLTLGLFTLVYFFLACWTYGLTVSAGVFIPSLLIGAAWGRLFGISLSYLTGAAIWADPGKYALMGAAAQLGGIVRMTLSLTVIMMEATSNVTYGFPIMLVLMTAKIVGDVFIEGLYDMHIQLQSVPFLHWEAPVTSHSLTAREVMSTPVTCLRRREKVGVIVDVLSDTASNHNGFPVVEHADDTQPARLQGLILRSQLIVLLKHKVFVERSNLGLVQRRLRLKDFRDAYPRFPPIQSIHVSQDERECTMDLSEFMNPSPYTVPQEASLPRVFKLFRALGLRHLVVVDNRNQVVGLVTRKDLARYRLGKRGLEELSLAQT
UniProt Q9Y6H1, sequence (Q9Y6H1 whole entry, looked up): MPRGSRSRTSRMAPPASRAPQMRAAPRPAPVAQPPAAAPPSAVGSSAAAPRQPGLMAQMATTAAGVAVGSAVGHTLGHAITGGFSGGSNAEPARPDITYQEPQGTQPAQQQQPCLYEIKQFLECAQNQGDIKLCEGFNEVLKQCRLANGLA
UniProt Q9Y3X0, sequence (Q9Y3X0 whole entry, looked up): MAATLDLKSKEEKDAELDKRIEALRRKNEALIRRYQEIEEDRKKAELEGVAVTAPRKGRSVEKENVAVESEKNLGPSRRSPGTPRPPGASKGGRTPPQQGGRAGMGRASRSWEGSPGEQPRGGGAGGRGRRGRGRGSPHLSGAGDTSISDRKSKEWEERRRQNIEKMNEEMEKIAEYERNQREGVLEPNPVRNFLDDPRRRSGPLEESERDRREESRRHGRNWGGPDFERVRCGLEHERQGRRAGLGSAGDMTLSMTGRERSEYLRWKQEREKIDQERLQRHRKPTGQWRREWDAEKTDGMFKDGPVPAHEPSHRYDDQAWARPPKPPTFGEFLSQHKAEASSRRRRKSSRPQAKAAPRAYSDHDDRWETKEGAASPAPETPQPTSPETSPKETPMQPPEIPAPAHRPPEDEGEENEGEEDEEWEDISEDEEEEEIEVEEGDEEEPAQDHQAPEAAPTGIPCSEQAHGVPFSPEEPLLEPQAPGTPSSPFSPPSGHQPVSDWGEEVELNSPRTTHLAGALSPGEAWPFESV
UniProt P16152, sequence (P16152 whole entry, looked up): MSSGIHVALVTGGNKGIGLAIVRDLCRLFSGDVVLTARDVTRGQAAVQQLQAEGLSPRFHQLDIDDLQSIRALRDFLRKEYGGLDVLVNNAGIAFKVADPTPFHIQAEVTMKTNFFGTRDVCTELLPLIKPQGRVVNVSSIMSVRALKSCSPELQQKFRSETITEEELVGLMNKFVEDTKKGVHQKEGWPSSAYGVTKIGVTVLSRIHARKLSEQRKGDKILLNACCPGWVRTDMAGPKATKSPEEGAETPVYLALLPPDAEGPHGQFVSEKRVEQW
UniProt P05937, sequence (P05937 whole entry, looked up): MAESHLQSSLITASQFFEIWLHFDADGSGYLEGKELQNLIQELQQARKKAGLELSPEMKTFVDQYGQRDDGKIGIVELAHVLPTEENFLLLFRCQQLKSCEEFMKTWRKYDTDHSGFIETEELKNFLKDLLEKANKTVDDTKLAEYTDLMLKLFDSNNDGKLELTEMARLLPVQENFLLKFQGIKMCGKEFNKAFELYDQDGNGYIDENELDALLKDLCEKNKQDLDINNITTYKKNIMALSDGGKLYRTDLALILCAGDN

| Target | log2 fold change [1] | log2 fold change [2] | log2 fold change [3] | log2 fold change [4] | log2 fold change [5] | log2 fold change [6] | log2 fold change [7] | log2 fold change [8] | log2 fold change [9] | log2 fold change [10] | log2 fold change [11] | log2 fold change [12] | log2 fold change [13] | log2 fold change [14] | log2 fold change [15] | log2 fold change [16] | log2 fold change [17] | log2 fold change [18] | log2 fold change [19] | log2 fold change [20] |
| --- | --- | --- | --- | --- | --- | --- | --- | --- | --- | --- | --- | --- | --- | --- | --- | --- | --- | --- | --- | --- |
| CEPT1 (UniProt Q9Y6K0) | 0.048 | 0.068 | 0.005 | 0.069 | -0.123 | 0.123 | 0.016 | -0.122 | -0.023 | 0.013 | -0.186 | -0.231 | -0.066 | -0.043 | 0.039 | -0.025 | 0.059 | 0.067 | -0.072 | 0.03 |
| CBR1 (UniProt P16152) | 0.006 | -0.023 | 0.005 | 0.038 | -0.032 | -0.001 | 0.074 | 0.051 | 0.005 | 0.025 | -0.001 | -0.041 | -0.017 | 0.06 | -0.006 | 0 | 0.005 | 0.013 | -0.077 | 0.077 |
| CALB1 (UniProt P05937) | -0.004 | 0.032 | 0.027 | 0.042 | -0.023 | 0.057 | 0.019 | 0.011 | -0.031 | 0.037 | -0.123 | -0.092 | -0.007 | 0.043 | 0.003 | 0.05 | 0.016 | 0.027 | -0.039 | -0.282 (active) |
| CHCHD2 (UniProt Q9Y6H1) | 0.019 | -0.037 | 0.282 | 0.004 | -0.047 | -0.028 | -0.019 | -0.09 | -0.042 | 0.008 | 0.04 | 0.103 | -0.034 | 0.026 | -0.027 | -0.055 | -0.004 | 0.04 | -0.058 | 0.044 |
| CPSF6 isoform 2 (UniProt Q16630) | 0.054 | 0.02 | -0.027 | 0.02 | -0.042 | 0.001 | -0.069 | 0.035 | 0.048 | -0.042 | 0.016 | 0.02 | 0.016 | -0.014 | -0.037 | -0.036 | -0.062 | 0.008 | 0.004 | -0.014 |
| CCAR2 isoform 2 (UniProt Q8N163) | 0.032 | -0.048 | -0.017 | 0.001 | 0 | 0.042 | 0.05 | 0.28 | 0.144 | 0.026 | -0.08 | -0.343 (active) | 0.031 | -0.018 | -0.057 | -0.025 | 0.044 | 0.047 | 0.003 | -0.145 |
| CDK1 (UniProt P06493) | 0.017 | -0.017 | 0.004 | 0.036 | -0.015 | 0.029 | 0.02 | 0.001 | 0.048 | 0.001 | -0.03 | -0.05 | 0.017 | 0.055 | -0.002 | 0 | 0.03 | 0.032 | 0.005 | -0.108 |
| CD53 (UniProt P19397) | -0.062 | -0.099 | -0.13 | -0.095 | -0.006 | -0.035 | -0.182 | -0.092 | -0.006 | -0.102 | 0.183 | -0.103 | -0.049 | -0.02 | 0.004 | -0.092 | -0.007 | 0.074 | -0.051 | -0.06 |
| CDK12 (UniProt Q9NYV4) | 0.049 | -0.001 | -0.079 | -0.077 | 0.278 | -0.047 | -0.002 | 0.104 | 0.026 | -0.083 | 0.147 | 0.237 | 0.016 | -0.363 | -0.005 | 0.041 | -0.027 | -0.101 | 0.392 | -0.102 |
| CLCN3 isoform 2 (UniProt P51790) | -0.055 | 0.002 | 0.008 | 0.061 | -0.026 | 0 | 0.03 | -0.023 | 0.029 | -0.006 | -0.047 | -0.113 | 0.026 | 0.003 | 0.018 | -0.032 | 0.024 | 0.001 | -0.028 | -0.079 |
| CLCN7 (UniProt P51798) | 0.027 | -0.026 | 0.029 | 0.006 | -0.07 | 0.001 | 0.038 | -0.068 | -0.007 | -0.015 | -0.338 (active) | -0.297 | 0.031 | -0.001 | -0.022 | -0.047 | -0.01 | 0.049 | 0.009 | -1.05 (active) |
| CHKA (UniProt P35790) | -0.011 | -0.048 | -0.125 | 0.033 | 0.036 | -0.017 | 0.019 | -0.164 | 0.334 (active) | 0.05 | 0.22 | 0.161 | -0.077 | 0.127 | -0.001 | 0.203 | 0.043 | 0.044 | -0.082 | 0.187 |
| CKB (UniProt P12277) | 0.016 | -0.006 | -0.008 | 0.016 | -0.032 | 0 | 0.015 | -0.016 | -0.013 | -0.002 | 0.002 | 0.265 (active) | 0.008 | 0.044 | 0.01 | -0.108 | 0.009 | 0.03 | -0.111 | -0.056 |
| CCDC9 (UniProt Q9Y3X0) | -0.042 | 0.007 | 0.019 | 0.055 | 0.119 | -0.007 | -0.009 | -0.004 | -0.069 | 0.021 | 0.081 | 0.127 | -0.051 | -0.018 | 0.032 | 0.051 | 0.002 | 0.021 | 0.025 | 0.009 |
| CCNH (UniProt P51946) | -0.023 | 0.007 | -0.015 | -0.056 | -0.002 | 0.003 | 0.018 | -0.029 | -0.007 | 0.031 | -0.034 | -0.028 | 0.021 | -0.024 | -0.004 | 0.046 | -0.019 | -0.001 | -0.069 | 0.005 |
| CHCHD1 (UniProt Q96BP2) | -0.02 | -0.119 | 0.279 | 0.008 | 0.141 | -0.044 | 0.024 | -0.747 | 0.013 | -0.105 | -0.054 | -0.32 | -0.001 | -0.026 | -0.028 | -0.009 | 0.02 | 0.035 | 0.033 | -0.191 |
